# JMJD2A Tudor inh: inhibitors of human JMJD2A Tudor domain. O75164. AlphaScreen JMJD2A-Tudor / H3K4me3 peptide binding. Potency, µM (highest dose often 114 µM), without a hit: at the top dose activity change, negative = inhibition, most hits filed as inhibitors. 4.4% of 390,000 active; also: % is scaled to controls: 0 for no effect and ±100 for the full control effect; nearly all actives have a fitted effect of over 50% in size
# G9a inh: inhibitors of human histone lysine methyltransferase G9a. Q96KQ7. G9a H3K9 monomethylation, AlphaScreen, 2 h. Potency, µM (top dose mostly 102 µM), without a hit: top-dose activity, negative = inhibition, actives largely listed as inhibitors. 8.8% of 350,000 active; also: % is scaled to controls: 0 for no effect and ±100 for the full control effect; nearly all actives have a fitted effect of over 75% in size
#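 Step 1: enzyme (final 20 nM) with compound, 15 min RT. Step 2: substrate peptide 500 nM and SAM 20 uM, 2 h RT. Step 3: anti-H3K9me1 antibody and AlphaScreen beads, 10 min, then plate read.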
# L3MBTL1 inh: inhibitors of human L3MBTL1; Q9Y468; AlphaScreen L3MBTL1–H3K9me1 peptide binding; Potency, µM (top dose mostly 57.1 µM), for the others: at the highest dose activity, negative = inhibition, actives largely listed as inhibitors; 0.66% of 230,000 active; also: % is scaled to controls: 0 for no effect and ±100 for the full control effect; nearly all actives have a fitted effect of over 60% in size
#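 First, the protein-peptide complex forms for 30 min at room temperature (L3MBTL1 50 nM, biotinylated H3K9me1 peptide 75 nM). Next, compounds are pin-transferred and incubated 30 min. Finally, AlphaScreen beads are added and read after 30 min.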
# BAZ2B block: BAZ2B (human) inhibition. Potency, µM (top dose mostly 114 µM), without a hit: top-dose activity change, negative = inhibition, actives largely listed as inhibitors. 4.4% of 360,000 active. Q9UIF8. AlphaScreen BAZ2B-H3K14Ac peptide displacement. AID 504333; also: % is scaled to controls: 0 for no effect and ±100 for the full control effect; nearly all actives have a fitted effect of over 60% in size
#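 BAZ2B 50 nM plus b-H3(5-23)K14Ac 50 nM, PBS pH 7.4/0.01% Tween-20, 30 min RT; compound added (max 110 uM), 30 min RT; streptavidin donor/Ni-chelate acceptor beads 10 ug/mL final, 20 min dark; AlphaScreen read.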
# HP1b chromo inh: HP1-beta chromodomain-methylated histone interaction inhibition; P83916; AlphaScreen HP1-beta / biotin-H3K9me3 peptide binding; Potency, µM (highest dose often 114 µM), for inactives: at the top dose activity change, negative = inhibition, most hits filed as inhibitors; 0.56% of 390,000 active; also: nearly all actives have a fitted effect of over 70% in size
#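 HP1-beta protein (50 nM final) preincubated 30 min at room temperature with biotinylated H3(1-18)K9me3 peptide (50 nM) in PBS pH 7.4, 0.01% Tween-20, then compound added for 30 min. AlphaScreen streptavidin donor/nickel chelate acceptor beads (10 ug/mL final), 30 min dark, luminescence read.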
# Active calls of the source: *; ? = inconclusive; . = no result shown; [ ] = another dose, or the depositor's remark. Compounds with a hit are over-represented: about 11% of the library has one in this group of screens. Calls follow the shape of the dose curve; as a rule, active = well fitted inhibition curve with a large enough effect; inconclusive = small, poorly fitted or top-dose-only effect; inactive = no such curve, though single readings can be large or run the other way. Potency is read from the fitted curve at half-maximal effect.
SMILES,JMJD2A Tudor inh,G9a inh,L3MBTL1 inh,BAZ2B block,HP1b chromo inh
CCCCC[C@@H]1C=C(C(=O)O)[C@H](c2ccc(OC)c(OC)c2)N1S(=O)(=O)c1ccc(C)cc1,-9%,.,2%,.,19%
COc1cc2nc(C3CCC3)nc(N3CCN(c4ccccc4OC)CC3)c2cc1OC,?,?,28µM*,?,-21%
COc1cnc(-c2ccccn2)nc1Oc1cccc(Cl)c1,-24%,-3%[12.7 µM],-18%,45µM*,32%
Cc1ccc(C2CC(=O)N(Cc3ccc(F)cc3)c3c2c(C)nn3-c2nc(C)cc(C)n2)cc1 (stereo not given),-16%,-22%[59 µM],.,-14%,45%
CC(NC(=O)c1ccc2c(c1)N(Cc1ccc(Cl)cc1)C(=O)c1ccccc1S2=O)c1ccccc1 (stereo not given),-14%,-46%[59 µM],.,-13%,21%
Cc1cccc2sc(N(CCCN(C)C)C(=O)c3ccc(S(=O)(=O)N4CCc5ccccc5C4)cc3)nc12,-28%,.,.,-18%,3%
O=C(O)c1nccnc1C(=O)Nc1ccc(Cl)cn1,?,45µM*,.,?,7%[57 µM]
C=Cc1ccc(C(=O)N2CCCC(Nc3ccc4c(c3)OCCO4)C2)cc1 (stereo not given),?,40µM*,.,?,-30%
O=C1c2cccnc2C(Nc2ccc(Br)cc2)N1Cc1cccs1 (stereo not given),?,50µM*,.,.,9%
Cc1ccc(CNC(=O)CN2c3cccc4cccc(c34)S2(=O)=O)cc1,-22%,12%[59 µM],-4%,4%,50%
Cc1cccc(NC2SC(=O)NC2=O)c1 (stereo not given),?,50µM*,4%,?,0%
O=C(COC(=O)c1ccc2c(c1)OCO2)Nc1ccccc1OC(F)F,2%,.,-2%,.,32%
CCOc1ccccc1NC(=O)N(C)CCc1c(C)nn(CC)c1C,-7%,1%[59 µM],.,-6%,43%
Cc1ccc(CNC(=O)c2oc3ccc(S(=O)(=O)N4CCC(C)CC4)cc3c2C)cc1,3%,-4%[59 µM],.,4%,-26%
CCOc1ccc(C(=O)Nc2c(C(=O)c3ccc(OC)cc3)oc3ccccc23)cc1,-2%,19%[59 µM],.,0%,21%
CN(C)c1ccc(N/C=C/C(=O)c2ccccc2)cc1,?,5.6µM*,?,?,-20%
COc1ccccc1C(=O)O/N=C1/CCCc2c1ccc(OC)c2[N+](=O)[O-],-27%,50µM*,-2%,0%,10%
Brc1ccc2nc(-c3ccccc3)c(Nc3ccc4c(c3)OCO4)n2c1,3%,-7%[59 µM],.,3%,38%
COc1ccc(Nc2nc(-c3cc4cccc(OC)c4oc3=O)cs2)cc1,-31%,45µM*,13%,?,2%
O=C1C(Cl)=C(NCc2cccnc2)C(=O)c2ccccc21,-36%,?,.,50µM*,-8%
O=C(O)C1CC(=O)N(c2ccc3c(c2)OCCO3)C1 (stereo not given),3.2µM*,-26%[59 µM],.,?,?
O=C(Nc1cccc(S(=O)(=O)NC2=NCCCCC2)c1)C1COc2ccccc2O1 (stereo not given),?,50µM*,0%,56µM*,-16%
CC(=O)Nc1ccc(S(=O)(=O)N2CCN(S(=O)(=O)c3c(F)cccc3F)CC2)cc1,-12%,.,.,.,.
O=S(=O)(c1ccc(NC(=S)Nc2ccccc2)cc1)N1CCOCC1,-32%,79µM*,0%,-18%,16%
Cc1csc(SCC(=O)NC(=O)NC2CCCC2)n1,-15%,45µM*,4%,-6%,36%
SMILES,JMJD2A Tudor inh,G9a inh,L3MBTL1 inh,BAZ2B block,HP1b chromo inh
CCOC(=O)c1nn(-c2ccc(C)cc2)c(=O)c2c(N)scc12,?,1.3µM*,-3%,?,-17%
CCn1c(=O)c2c(nc(SCC(=O)Nc3ccccc3)n2C)n(C)c1=O,0%,25%[59 µM],.,3%,57%
O=C1c2c(O)cc(O)cc2O[C@@]12c1c(cc(O)c3c1O[C@H](c1ccc(O)cc1)[C@@H](O)C3)O[C@@H]2c1ccc(O)cc1,-32%,50µM*,-11%,?,16%
CCOc1ccc(C(=O)NCCc2csc(-c3cccnc3)n2)cc1,-7%,-6%[59 µM],.,-20%,-2%[57 µM]
Cn1c(SCc2nc3ccccc3s2)nnc1-c1cccs1,-33%,45µM*,-2%,4%,3%
Cc1cc(C)cc(NC(=O)CCc2nc3sc4c(c3c(=O)[nH]2)CCCC4)c1,-27%,-3%[59 µM],?,-38%,18%
COc1ccc(N2CC(NC(=O)/C=C\c3ccc4c(c3)OCO4)CC2=O)cc1 (stereo not given),-19%,11%[59 µM],.,0%,-9%
CC(=O)Nc1cccc(N)c1,-8%,6%[0.501 µM],3%,0%,44%
CCCN1CCN(c2ncc3c(n2)CCN(Cc2ccc(OC)c(OC)c2OC)C3)CC1,-14%,-7%[12.7 µM],.,-39%,44%
CCc1ccc(NC(=O)C2CCCN(S(=O)(=O)c3cccc4nsnc34)C2)cc1 (stereo not given),-8%,3%[59 µM],.,.,25%
CC(=O)NCCc1c(Cc2ccccc2)[nH]c2ccccc12,.,19%[59 µM],.,.,.
CC1CCCCN1C(=O)CNCc1ccc(F)cc1 (stereo not given),3.2µM*,?,.,79µM*,?
Cc1c(C)n(CC(O)CN2CCOCC2)c2ccccc12 (stereo not given),22µM*,13µM*,-5%,.,71µM*
Cn1c(CN2CCCCC2)c(C#N)c2ccccc21,7%,28µM*,2%,6%,31%
O=C(C1CCN(S(=O)(=O)Cc2ccccc2)CC1)N1CCN(c2ccccc2F)CC1,-21%,?,.,-13%,23%
O=C(CCCc1nc(-c2ccccc2)no1)Nc1cccnc1,0%,-3%,8%,2%,27%
C#CCOCCOCCOCCNc1nc(N2CCN(C(=O)[C@H](CCCCN)n3cc(C(N)CO)nn3)CC2)nc(N2CCN(C(=O)[C@H](CCC(=O)O)n3cc(C(N)[C@H](C)CC)nn3)CC2)n1 (stereo not given in full),.,?,-18%,40µM*,.
CS(=O)(=O)c1ccc(C(=O)N2CC(=O)Nc3ccccc32)cc1,3%,50µM*,.,-4%,25%
CCc1cccc(NC(=O)CC(c2ccc(OC)cc2)N2Cc3ccccc3C2=O)c1 (stereo not given),-24%,-9%[59 µM],.,-20%,?
CSc1ccc(S(=O)(=O)N2CC(=O)Nc3ccccc32)cc1,-11%,-15%,.,-18%,28%
CCOc1ccccc1NC1c2ccccc2C(=O)N1c1cccnc1 (stereo not given),-16%,79µM*,.,7%,7%
Cc1cccc(C)c1OCCCCN1CCCCC1,28µM*,79µM*,-7%,?,?

# Source: PubChem BioAssay
